High-throughput results deposited in PubChem by National Center for Advancing Translational Sciences (NCATS).
This is a sample that favours compounds with a hit; in the whole collection about 7.9% have one here.
HCMV inh = qHTS Assay for inhibitors of the human cytomegalovirus (HCMV). HFF cells, HCMV-luciferase reporter, 72 h; hits give low values. activity change, negative = inhibition, % at 57.5 µM. actives 4.5% (n = 410,000). AID 1259415, 2018; in the data active = activity change below about -60%; inconclusive = no clear call, values can overlap the other calls; inactive = above about -39%
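Screen run at 2 compound doses on HFFs infected with reporter HCMV, MOI 1 PFU/cell. Luciferase activity from cell lysates at 72 h post infection gave inhibition relative to buffer-only and Salinomycin wells.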
FMDV antiviral = High Throughput Screening for Foot and Mouth Disease Virus Antivirals | FMDV antiviral cell-based qHTS | Potency, µM (doses to about 57.9 µM), hits mostly inhibitors | actives 1.2% (n = 410,000) | AID 1159524, 2015; calls by dose curve; tested in HEK293T cells; also: read-out not given here; nearly all actives have a fitted effect of over 45% in size
LASV entry inh = qHTS for Inhibitors of binding or entry into cells for Lassa Virus; Potency, µM (series often up to 37.9 µM), hits mostly inhibitors; AID 540256, 2011; Lassa virus pseudotype entry inhibition, cell reporter; actives 1.2% (n = 300,000); calls by dose curve; tested in HEK293 cells; also: nearly all actives have a fitted effect of over 50% in size
HCV inhibitor = qHTS Assay for Inhibitors of Hepatitis C Virus (HCV); Huh7.5.1 HCVcc-Cre infection, luciferase reporter, 44 h; Potency, µM (titrated, usually from 41.8 µM), usual class: inhibitors; actives 3.4% (n = 340,000); active = well fitted inhibition curve with a large enough effect; inconclusive = small, poorly fitted or top-dose-only effect, or another doubt; inactive = no such curve, though single readings can be large or run the other way
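1,000 cells/well; 4 h culture; + compound; + HCVcc-Cre (~0.5 moi); 44 h; luciferase substrate, RT 15 min; read 15 sec.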
MARV entry inh = qHTS for inhibitors of binding or entry into cells for Marburg Virus; Potency, µM (highest dose often 37.8 µM), hits mostly inhibitors; actives 1.8% (n = 300,000); Marburg virus pseudotyped entry inhibition, cell reporter; calls by dose curve; tested in HEK293 cells
Each line names hits and unclear results; the compound was inactive in the other large screens.

COc1ccccc1C(OC(=O)c1ccco1)C(=O)NC(C)(C)C (stereo not drawn)	HCMV inh -82
Cc1nn(-c2ccccc2)c(-c2ccccc2)c1C(=O)O	HCMV inh -67
O[C@@H]1CN(Cc2ccc(-n3cccn3)cc2)CC[C@H]1N1CCN(c2ccccc2F)CC1	HCMV inh inconclusive, FMDV antiviral inconclusive, HCV inhibitor 8.9µM (no result: LASV entry inh, MARV entry inh)
Cc1ccc(C(=O)C(c2ccccc2)N2Cc3ccccc3C2=N)cc1 (stereo not drawn)	FMDV antiviral 31.6µM, LASV entry inh inconclusive, HCV inhibitor inconclusive, MARV entry inh inconclusive (no result: HCMV inh)
COc1ccc(C2=C(C)C(=NCCCN3CCN(c4cc(Cl)ccc4C)CC3)NS2(=O)=O)cc1	FMDV antiviral inconclusive (no result: HCV inhibitor)
Nc1ncnc2c1ncn2[C@@H]1O[C@H](CO)[C@@H](O)[C@H]1O	HCV inhibitor inconclusive
COc1ccc(Nc2cc3c(cn2)ncn3Cc2ccccc2)c(C)c1	none (no result: FMDV antiviral, LASV entry inh, HCV inhibitor, MARV entry inh)
CC(=O)c1ccc(NC(=O)C(C)Sc2nnc(C3CC3)n2C2CC2)cc1 (stereo not drawn)	MARV entry inh inconclusive
COc1ccc(Nc2nc(N3CCN(S(=O)(=O)N(C)C)CC3)nc3ccccc23)cc1	HCMV inh -84.7, HCV inhibitor 11.2µM (no result: LASV entry inh, MARV entry inh)
COc1ccc(S[C@]2(c3nc(C)no3)CC(=O)N(c3ccc(Cl)cc3)[C@@H]2c2ccc(OC)cc2)cc1	none (no result: FMDV antiviral, LASV entry inh, HCV inhibitor, MARV entry inh)
CCOC(=O)c1c(C)n(-c2ccccc2)c2ccc(OC(=O)c3cc(OC)cc(OC)c3)cc12	none (no result: HCV inhibitor, MARV entry inh)
O=C(NCc1ccc2c(c1)OCO2)c1ccc2c(c1)N(Cc1cccc(Cl)c1)C(=O)c1ccccc1S2=O (stereo not drawn)	none (no result: HCV inhibitor, MARV entry inh)
COc1ccccc1NC(=O)/C(C#N)=C/c1c(C)nn(-c2ccc(F)cc2)c1Cl	HCMV inh inconclusive
CCc1nc(SCc2ccc(Br)cc2)n[nH]1	MARV entry inh inconclusive
COc1ccc(C(=O)N(c2ccccc2)c2nccc3ccccc23)cc1OC	HCV inhibitor 1.8µM (no result: LASV entry inh, MARV entry inh)
COc1ccccc1NC(=O)Cn1c(O)c(N=NC(=O)c2ccccc2O)c2ccccc21	HCMV inh -106.8, FMDV antiviral inconclusive (no result: LASV entry inh, MARV entry inh)
COC(=O)c1ccc(NC(=O)c2cc(-c3ccncc3)nc3ccccc23)cc1	HCV inhibitor 10µM (no result: LASV entry inh, MARV entry inh)
CS(=O)(=O)c1nc(-c2ccccc2)cc(-c2ccccc2)c1C#N	FMDV antiviral inconclusive, LASV entry inh 15µM, HCV inhibitor 28µM, MARV entry inh 13µM (no result: HCMV inh)
CCOc1ccc(NC(=O)C(CC(=O)O)Cc2ccc(C)cc2)cc1 (stereo not drawn)	MARV entry inh inconclusive
Cc1ccccc1NC1=C(Cl)C(=O)OC1NC(=O)c1ccccc1 (stereo not drawn)	HCMV inh -82 (no result: FMDV antiviral)
O=C(c1ccoc1)N1CCC2(CC1)Oc1ccc(Cl)cc1C(=O)C21CC(c2cccnc2)=NO1 (stereo not drawn)	none (no result: LASV entry inh, MARV entry inh)
Cc1ccccc1NC(=O)/C=C/c1ccc([N+](=O)[O-])s1	FMDV antiviral 10µM, LASV entry inh inconclusive, HCV inhibitor 10µM, MARV entry inh inconclusive (no result: HCMV inh)
COc1ccc(OC)c(NC(=O)CN(C)S(=O)(=O)c2ccc(C(=O)N3CCOCC3)s2)c1	none (no result: HCV inhibitor, MARV entry inh)
Cc1ccc(-n2c(=O)c3c(c4cc(C)ccc4n3C)n(CC(=O)Nc3ccc(F)cc3)c2=O)cc1	HCMV inh -75.1 (no result: HCV inhibitor, MARV entry inh)
COc1ccc(C(=S)N2CCOCC2)cc1OC(=O)c1ccc([N+](=O)[O-])cc1[N+](=O)[O-]	MARV entry inh inconclusive (no result: LASV entry inh)
CCCN(CCC)CCCNC(=O)c1cc2c(=O)n(CC)c3ccccc3c2s1	LASV entry inh inconclusive, HCV inhibitor 7.9µM, MARV entry inh 10µM
O=C1C(C2=C(O)c3ccccc3C2=O)=Nc2ccccc21	HCMV inh -78, LASV entry inh inconclusive, HCV inhibitor 10µM, MARV entry inh inconclusive
COC(=O)[C@@H]1[C@@H](CO)[C@@H]2Cn3c(ccc(Br)c3=O)[C@H]1N2S(=O)(=O)c1cccc(C)c1	none (no result: FMDV antiviral, LASV entry inh, HCV inhibitor, MARV entry inh)
COc1cccc(N2CCN(C(=O)c3ccc4c(Cl)c5c(nc4c3)CCCC5)CC2)c1	HCMV inh -75, FMDV antiviral inconclusive, LASV entry inh inconclusive (no result: HCV inhibitor)
O=S(=O)(Nc1cccnc1)c1ccc(C2CCCCC2)cc1	HCMV inh -66, MARV entry inh inconclusive
CCn1c(-c2ccccc2F)nc2cc(C(=O)N3CCNC(=O)C3CC(=O)OC)cc(NC(C)=O)c21 (stereo not drawn)	none (no result: HCMV inh, LASV entry inh, HCV inhibitor, MARV entry inh)
COc1ccccc1CN1CC(C(=O)NCc2nc3ccccc3n2C)CCC1=O (stereo not drawn)	HCMV inh -64 (no result: HCV inhibitor)
CCn1cc(C(=O)NC(C)CCc2ccccc2)c(=O)c2cc(S(=O)(=O)N(C)C)ccc21 (stereo not drawn)	LASV entry inh 6.31µM, MARV entry inh inconclusive
